For 30 compounds, inhibition results are on record in PubChem BioAssay AID588352 (The Scripps Research Institute Molecular Screening Center, 2011).

The campaign covered roughly 360,000 compounds. About 620 (0.17%) were called active. This excerpt belongs to a sample that is enriched for actives. Unmarked numbers belong to inactive results.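 How the source made its calls: active means inhibition above a per-campaign cutoff, the mean of all compounds plus 3 SD (cut at about 60% in these data); inactive means the rest.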

This assay deals with Nuclear receptor coactivator 3 (Homo sapiens) (UniProt Q9Y6Q9). Kind of assay: NCOA3 GAL4-fusion reporter inhibition – cell-based, luminescence, primary screen (AID 588352).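 Further: 0% = DMSO-treated cells and 100% = gossypol-treated cells at 36 µM; higher means less SRC3-driven luciferase light from the GAL4 reporter.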 Particulars: HEK293 GAL4-SRC3 luciferase reporter, at 3.6 µM, active compounds read high. In general terms: Reporter assays use an easily measured gene product as a stand-in for the process of interest.
Chain of Nuclear receptor coactivator 3 (Homo sapiens) (Q9Y6Q9 whole entry, looked up, the tested form may be a part): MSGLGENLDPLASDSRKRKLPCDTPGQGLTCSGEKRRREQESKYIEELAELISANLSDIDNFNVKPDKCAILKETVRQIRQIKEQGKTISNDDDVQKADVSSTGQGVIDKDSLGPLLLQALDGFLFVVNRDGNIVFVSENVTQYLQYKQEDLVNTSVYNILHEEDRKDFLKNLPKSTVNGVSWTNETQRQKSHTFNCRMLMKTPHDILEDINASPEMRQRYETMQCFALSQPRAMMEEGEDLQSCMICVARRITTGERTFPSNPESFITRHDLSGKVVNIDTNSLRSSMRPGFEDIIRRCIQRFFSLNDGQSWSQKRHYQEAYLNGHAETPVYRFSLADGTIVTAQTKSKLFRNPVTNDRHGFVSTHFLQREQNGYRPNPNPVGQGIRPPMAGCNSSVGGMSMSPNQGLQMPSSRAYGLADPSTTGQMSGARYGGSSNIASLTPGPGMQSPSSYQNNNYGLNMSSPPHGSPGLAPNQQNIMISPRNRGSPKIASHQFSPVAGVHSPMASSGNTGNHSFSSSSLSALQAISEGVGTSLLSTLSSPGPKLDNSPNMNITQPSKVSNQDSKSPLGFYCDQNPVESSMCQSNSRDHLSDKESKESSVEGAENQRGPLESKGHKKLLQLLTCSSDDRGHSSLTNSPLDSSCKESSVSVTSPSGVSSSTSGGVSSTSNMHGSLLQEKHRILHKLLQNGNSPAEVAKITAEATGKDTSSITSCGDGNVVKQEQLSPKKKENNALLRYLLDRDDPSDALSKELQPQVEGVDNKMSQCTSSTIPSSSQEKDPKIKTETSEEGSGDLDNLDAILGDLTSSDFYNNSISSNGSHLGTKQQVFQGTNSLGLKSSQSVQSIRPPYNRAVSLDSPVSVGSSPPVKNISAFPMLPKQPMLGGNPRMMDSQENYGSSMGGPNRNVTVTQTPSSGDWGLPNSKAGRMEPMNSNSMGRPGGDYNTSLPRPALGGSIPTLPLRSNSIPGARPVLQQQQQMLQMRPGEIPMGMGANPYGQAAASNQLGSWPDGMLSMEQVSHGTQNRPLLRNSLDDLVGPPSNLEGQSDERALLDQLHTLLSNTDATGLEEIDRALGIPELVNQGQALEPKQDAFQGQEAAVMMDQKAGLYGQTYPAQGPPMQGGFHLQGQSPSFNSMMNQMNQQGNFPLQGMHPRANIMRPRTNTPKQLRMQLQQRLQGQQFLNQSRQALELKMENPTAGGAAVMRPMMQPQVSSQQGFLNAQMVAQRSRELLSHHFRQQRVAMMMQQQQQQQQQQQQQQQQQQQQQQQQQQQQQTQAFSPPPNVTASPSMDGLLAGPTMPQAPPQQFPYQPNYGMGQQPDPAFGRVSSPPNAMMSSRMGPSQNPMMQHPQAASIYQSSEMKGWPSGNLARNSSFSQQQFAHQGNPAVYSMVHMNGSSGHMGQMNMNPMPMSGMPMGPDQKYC
By inhibition is commonly meant the relative decrease from the control value, in per cent. Consider `CC12CCC(O)CC1CCC1C2CCC2(C)C(C(=O)CC(O)C(F)(F)F)CCC12` (stereo not given), for which the inhibition was 15.9%. Take `CN(C)CCN(CC1CCCN(Cc2ccccc2F)C1)C(=O)Cc1ccc(F)c(F)c1` (stereo not given): the inhibition was 3.08%.

Take `COC(=O)C1=C(c2ccc(-c3ccccc3)c(F)c2)C[C@@H]2CC[C@H]1N2C(=O)NCc1ccc(F)cc1`: the inhibition is 9.01%. In the case of `Cn1c(O)c(C=Nc2ccc3c(c2)CCC3)c(=O)n(C)c1=O` it was -9.05%; in that of `COP(=O)(OC)C(NC(=O)c1ccc(C)cc1)C(Cl)(Cl)Cl` (stereo not given), -4%. `CCOC(=O)C1CN(C)CCC1=O` (stereo not given): the inhibition was 21.1%. Regarding `C=CC12CN(C)[C@@H]3C4CO[C@H](C[C@H]41)[C@]1(C(=O)Nc4ccccc41)[C@@H]32` (stereo not given in full), the inhibition was 4.33%.

For the compound `CCC(C)(O)C(=O)OC1C(=O)OC2CC3C(C)=CC(=O)C(O)C3(C)C3C4(O)OCC23C1C(C)C4O` (stereo not given), the inhibition is 93.7% (active). Turning to `COc1ccccc1CN1CCN(C(=O)Cc2ccccc2)CC1`, the inhibition was 2.02%.

Turning to `CNC(=S)N/N=C1\C2CN3CCN(C2)CC1(c1ccccc1)C3`, the inhibition was 8.65%. As to `Cc1ccc(P(=S)(c2ccc(C)o2)N2CCOCC2)o1`, the inhibition is 6.64%. In the case of `CCCCCCCCCCCCn1ccc(=N)cc1` it was 76.9% (active); in that of `C[N+]1(C)CCOC(O)(c2ccc(-c3ccc(C4(O)C[N+](C)(C)CCO4)cc3)cc2)C1` (stereo not given), 20.3%. Turning to `Cn1c(C(=O)N2CCC(C(=O)N3CCC4(CC3)OCCO4)CC2)cc2sccc21`, the inhibition is 6.98%. Regarding `c1ccc2sc(N3CCNCC3)nc2c1`, the inhibition is -3.09%. In the case of `C[C@]12CC[C@H](O)C[C@H]1CC[C@@H]1C2CC[C@]2(C)[C@@H](C3=CC(=O)OC3)[C@@H](O)C[C@]12O` (stereo not given in full), the inhibition is 63.5% (active). Take `COC1C(O)C(C)OC(OC2CCC3(C=O)C(CCC4C3CCC3(C)C(C5=CC(=O)OC5)CCC43O)C2)C1O` (stereo not given): the inhibition was 90.5% (active). In the case of `O=C(Cn1c(=O)n(CC2CS2)c2ccccc21)N1CCCCC1` (stereo not given) it was -25.5%; in that of `CC(c1ccccc1)(c1ccccc1)c1ccncc1`, 16.2%; in that of `OC(Cn1c2ccccc2c2ccccc21)C[n+]1ccccc1` (stereo not given), -8.77%. As for `COc1ccc2[nH]c3c(c2c1)CCN[C@H]3C`, the inhibition was 7.99%. Turning to `NC(=O)Cn1cc(C(=O)c2ccccc2F)c2ccccc21`, the inhibition was 10.3%. The value for `CC1CCCN1CCC(C(N)=O)(c1ccccc1)c1ccccc1` (stereo not given) was -21.2%; that for `COc1cccc(OC)c1C(=O)NC(=S)N1C[C@H]2C[C@H](C1)c1cccc(=O)n1C2` was 19.2%. On to `COC(=O)[C@@H]1C(OC(=O)c2ccccc2)CC2CCC1N2C` (stereo not given in full), for which the inhibition is 14.1%. For `CC(=O)OC1C2(CC3N4C(=O)C5(CO)SSC4(CC31O)C(=O)N5C)OC(C)C(C)(C)C2=O` (stereo not given), the inhibition is 67.7% (active). For the compound `CCOc1ccc(-c2cc(C)[n+](CCN(CC)CC)c(-c3ccc(OCC)cc3)c2)cc1`, the inhibition is 78% (active). As to `Cc1cccc(OP(=O)(Oc2cccc(C)c2)OC(c2ccccc2)C(F)(F)F)c1` (stereo not given), the inhibition was -1.86%. On to `Fc1cccc(F)c1CN1CCN(Cc2c(F)cccc2F)CC1`, for which the inhibition was 28.2%. For the compound `CN(C)P(=S)(Nc1ccccc1)C(Cl)(Cl)Cl` (stereo not given), the inhibition was 6.36%.
